Assay results from PubChem BioAssay AID1259374 (The Scripps Research Institute Molecular Screening Center, 2018).
Screen size: about 650,000 compounds; about 5,900 (0.91%) were called active. What follows is part of a selection rich in actives, with near analogues and random picks from the rest. Values without a mark were called inactive. No stated cut-off is given here; in the data, active means inhibition above about 50%; inactive means the rest.

What follows are compounds tested against Microphthalmia-associated transcription factor (Homo sapiens) (UniProt O75030) (assay: MITF inhibitors, primary screen, biochemical, AlphaScreen, human (AID 1259374;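 further: 0% = vehicle wells with protein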)). Details: AlphaScreen MITF homodimerization, bead proximity signal; at 2.6 µM; stronger effect = higher value.
Chain of Microphthalmia-associated transcription factor (Homo sapiens) (O75030 whole entry, looked up): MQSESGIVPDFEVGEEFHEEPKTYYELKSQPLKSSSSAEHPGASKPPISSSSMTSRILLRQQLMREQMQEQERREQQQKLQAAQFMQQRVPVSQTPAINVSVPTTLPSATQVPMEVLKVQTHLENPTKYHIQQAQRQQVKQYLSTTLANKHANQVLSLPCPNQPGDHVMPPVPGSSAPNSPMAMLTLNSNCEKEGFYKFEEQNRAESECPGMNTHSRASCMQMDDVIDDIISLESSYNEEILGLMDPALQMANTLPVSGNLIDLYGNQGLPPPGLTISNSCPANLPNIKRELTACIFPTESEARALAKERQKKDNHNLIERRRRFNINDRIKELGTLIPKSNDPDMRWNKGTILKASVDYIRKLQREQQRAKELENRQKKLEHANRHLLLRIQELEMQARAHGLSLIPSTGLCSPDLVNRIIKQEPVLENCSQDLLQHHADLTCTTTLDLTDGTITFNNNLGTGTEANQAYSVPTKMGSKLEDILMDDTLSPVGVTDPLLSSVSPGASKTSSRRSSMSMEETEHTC
Work on `CC(=O)N1CCN(Cc2ccc3c(c2)CN(C(=O)c2cccc(N(C)C)c2)CCO3)CC1` yielded an inhibition of 1.41%.
In the case of `Cc1ccc(SCC(=O)NCc2nc(-c3ccc(C)cc3)no2)cc1`, the inhibition is reported as -3.11%.
`O=[N+]([O-])c1c(Cl)cc(Cl)c2nsnc12` gave an inhibition of 1.42%.
`CC(NCCCN1CCOCC1)C(=O)Nc1ccccc1` (stereo not given) was tested, and the inhibition was 77.6% (active).
With `COc1cccc(-c2nc3cnccn3c2NC(C)(C)C)c1OC` the inhibition was -9.88%.
In the case of `COc1cc2nc(CN3CCN(c4ccccc4OC)CC3)[nH]c(=O)c2cc1OC`, the inhibition is reported as 4.45%.
Work on `CCOc1ccc(-c2ccc(SCC(=O)Nc3cc(C)on3)nn2)cc1` yielded an inhibition of 4.05%.
For `Cc1nc2ccccn2c1/C(O)=C1\C(=O)C(=O)N(Cc2ccccc2)C1c1cccnc1` (stereo not given), the inhibition was 66.2% (active).
For `COc1cccc(-c2ncnn2-c2sc3c(c2C#N)CCCCC3)c1`, the inhibition was 63.4% (active).
For `CC(=O)Nc1ccc(C(=O)N/N=C/c2cccc(C)n2)cc1`, the inhibition was 9.97%.
In the case of `CC(=O)NS(=O)(=O)c1ccc(-c2ccc(/C=C3/C(=O)N(CCCO)C(=O)C(C#N)=C3C)o2)cc1`, the inhibition is reported as 3.37%.
For `O=C(CSc1ncnc2nc[nH]c12)c1ccc(O)c(O)c1`, the inhibition was 82.1% (active).
`O=C(c1ccc2c(c1)OCO2)N1CCCCC1c1nc2ccccc2[nH]1` (stereo not given) showed an inhibition of 10.6%.
For `CC1SC2(CCCCC2)N(c2ccc(F)cc2)C1=O` (stereo not given), the inhibition was -0.68%.
For `Cc1cc(S(=O)(=O)Nc2ccc3c(c2)OCCO3)ccc1-n1cnnn1`, the inhibition was 53% (active).
`Cn1c(CC(=O)NNC(=O)CNC(=O)c2ccc(Br)cc2)nc2ccccc21` gave an inhibition of 8.22%.
Compound `O=C(CCN1C(=O)/C(=C\c2ccco2)SC1=S)Nc1cccc(C(=O)O)c1` has an inhibition of 2.65%.
`Cc1ccc(/C=C2\SC(=S)N(C(C)C(=O)O)C2=O)o1` (stereo not given) was tested, and the inhibition was 69.4% (active).
`CCN1C(=O)C(C)(C)COc2ccc(NC(=O)COc3ccc4ccccc4c3)cc21` was tested, and the inhibition was 8.12%.
With `CCOc1ccc(OCCN2CCNCC2)cc1` the inhibition was 12.2%.
In the case of `CC(C)NC(=O)Cn1nc(SCc2ccccn2)nc1N`, the inhibition is reported as 2.01%.
Compound `COC(=O)c1ccc(NC(=O)/C(=C\c2ccco2)NC(=O)c2ccccc2Cl)cc1` has an inhibition of -0.56%.
`O=C(CC1CCCCC1)NCc1ccc(F)cc1` gave an inhibition of -4.27%.
`COC(=O)c1ccc(C2C(C(=O)OCCOc3ccccc3)=C(C)NC3=C2C(=O)CCC3)cc1` (stereo not given) gave an inhibition of 0.05%.
Work on `CNC(=O)COC(=O)/C=C/c1ccc(C)o1` yielded an inhibition of 18.9%.
`COCCN1C(=O)/C(=C/c2cc(OC)c(O)c([N+](=O)[O-])c2)SC1=S` showed an inhibition of 14.8%.
`CCC1(CC)Cc2ccccc2C(c2c(C)[nH]n(-c3ccccc3)c2=O)=N1` was tested, and the inhibition was 23.6%.
Compound `CC1=C(C#N)C(=O)NC(=O)/C1=C/c1ccc(-c2ccc(Cl)cc2Cl)o1` has an inhibition of 13.9%.
`COc1ccc(C(=O)Oc2ccc3c(c2)C(C)=CC(C)(C)N3C(=O)c2ccc(OC)cc2)cc1` showed an inhibition of 8.97%.
`c1ccc(-c2ccccc2OCCCCNCCN2CCOCC2)cc1` gave an inhibition of 11.5%.
`CCN1CCN(CCOCCOc2ccccc2OCc2ccccc2)CC1` was tested, and the inhibition was 80.8% (active).
In the case of `CCOC(=O)C1=C(C)N=c2s/c(=C\c3c[nH]c4ccccc34)c(=O)n2C1c1ccc(OC)c2ccccc12` (stereo not given), the inhibition is reported as 12.2%.
For `Cc1nn(-c2ccccn2)c2c1C(=O)/C(=C\Nc1cccc([N+](=O)[O-])c1)CC2`, the inhibition was -6.22%.
Compound `CCOC(=O)c1c(NC(=O)CSc2nnc(CNC(=O)c3cccc(OC)c3)n2C)sc2c1CCCCC2` has an inhibition of -18.6%.
With `NC(=O)C1CCCN(Cc2cccc(Cl)c2)C1` (stereo not given) the inhibition was 31.1%.
`CSc1ccc(CN2CCN(Cc3cccc(Oc4ccccc4)c3)CC2)cc1` was tested, and the inhibition was 52% (active).
With `CC(Nc1ccc(-c2cccc(C=O)c2)cn1)c1ccc(F)cc1` (stereo not given) the inhibition was 7.6%.
In the case of `C=CCN1C(=O)/C(=C\c2cc(OC)c(O)c([N+](=O)[O-])c2)C(=O)NC1=S`, the inhibition is reported as 57.5% (active).
Compound `Cc1nc2sc3c(c2c(=O)n1/N=C/c1ccccc1[N+](=O)[O-])CCCC3` has an inhibition of -7.66%.
For `O=C(CCC(=O)OCc1ccc(Cl)cc1)Nc1ccc([N+](=O)[O-])cc1`, the inhibition was 59.3% (active).
In the case of `COc1ccc(CN(C)CC(=O)N2CCc3ccccc32)cc1OC`, the inhibition is reported as 0.1%.
Compound `COc1cc(Br)cc(/C=N/NC(=O)c2cc(-c3ccccc3)n[nH]2)c1O` has an inhibition of -36.5%.
In the case of `NC(=O)c1c(/N=C/c2ccc([N+](=O)[O-])cc2)sc2c1CCCC2`, the inhibition is reported as 7.76%.
Compound `CC(C(=O)O)N1C(=O)S/C(=C\c2ccccc2)C1=O` (stereo not given) has an inhibition of 8.38%.
Compound `COc1ccc(Cl)cc1-c1nc(SCC(=O)Nc2ccc([N+](=O)[O-])cc2C#N)n[nH]1` has an inhibition of 5.04%.
With `CC(C)(C)n1nnnc1C(c1ccc2ncccc2c1)N1CCSCC1` (stereo not given) the inhibition was 65.2% (active).
`CCOC(=O)c1c(NC(=O)c2ccccc2Br)sc2c1CC(C)(C)NC2(C)C` was tested, and the inhibition was 3.37%.
Compound `O=C(Cc1cccc2ccccc12)Nc1nnc(-c2ccco2)o1` has an inhibition of 6.58%.
With `CCCNC(=O)Cc1ccc(-n2c(=O)c3ccccc3n(CC(=O)NC3CCCCC3)c2=O)cc1` the inhibition was -13.8%.
Work on `COc1cc(CN2CCCN(C)CC2)c([N+](=O)[O-])cc1OC` yielded an inhibition of 14.7%.
Compound `Cc1cnc(C)c(-c2ccc3c(c2)CC(CNC(=O)/C=C/c2cccc(F)c2F)O3)n1` (stereo not given) has an inhibition of 10.3%.
For `COc1cccc(/C=N/Nc2nc(=O)[nH]nc2C)c1OC`, the inhibition was 35%.
With `Cc1ccc(C(C)(C)C)c(OCCCNCCO)c1` the inhibition was 18.8%.
`CCOC(=O)C1C(=O)C=C(c2ccc(F)cc2)CC1c1cccs1` (stereo not given) was tested, and the inhibition was -5.44%.
Work on `COCCn1nnnc1C(C)N(CCCO)Cc1cc2cc(C)ccc2[nH]c1=O` (stereo not given) yielded an inhibition of -3.49%.
In the case of `Cc1cc(S(=O)(=O)NC2CCCC2)ccc1-n1cnnn1`, the inhibition is reported as -4.47%.
Compound `Cc1ccc2c(=O)c(CN3CCN(C)CC3)c(C)[nH]c2c1C` has an inhibition of 10%.
In the case of `C/C(=N\Nc1ccc(Cl)nn1)c1ccccc1O`, the inhibition is reported as 61.1% (active).
Work on `CCC(C)NCCOCCOc1ccc(Br)cc1C` (stereo not given) yielded an inhibition of 28.4%.
`CC(C)NC(=O)NC(=O)COC(=O)c1ccc(Cl)c(S(N)(=O)=O)c1` was tested, and the inhibition was 0.26%.
